NS1 function inh – inhibitors of influenza NS1 protein function | Potency, µM (doses to about 46.1 µM) | hit rate 0.4% among 270,000 | AID 2326; calls by dose curve; also: actives are rising curves; nearly all actives have a fitted effect of over 50% in size
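A cell-based growth assay was used: compounds that relieve NS1-induced slow growth of budding yeast raise OD600. Assay medium was yeast nitrogen base with ammonium sulphate and -URA supplement, pH 6.0, with 2% galactose.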
AMA1-RON2 inh – AMA1-RON2 (P. falciparum) interaction inhibition; AlphaScreen AMA1-biotinylated RON2 peptide binding; Potency, µM (top dose mostly 58.2 µM), usual class: inhibitors; hit rate 0.2% among 360,000; AID 720542; also: nearly all actives have a fitted effect of over 45% in size
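AMA1 (3D7) with his tag at 25 nM final met compounds first, then biotinylated RON2 peptide at 25 nM; detection used donor plus acceptor beads, 10 µg/mL apiece, read by AlphaScreen after 30 min at room temperature.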
Pf growth 48h – inhibits P. falciparum growth in the first generation, 48 h; P. falciparum luciferase growth in erythrocytes, 48 h; Potency, µM (doses to about 28.7 µM), actives largely listed as inhibitors; hit rate 5.9% among 310,000; AID 504832
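Read-out is firefly luciferase luminescence from an integrated reporter in P. falciparum, so falling signal marks reduced parasite growth. Infected erythrocytes were at 2% hematocrit and 0.1% parasitemia (final) in Albumax-supplemented RPMI 1640.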
Sm TGR block – blocks Schistosoma mansoni thioredoxin glutathione reductase; Q962Y6; Potency, µM (series often up to 114 µM), most hits filed as inhibitors; AID 485364; hit rate 3% among 360,000; purified TGR, DTNB reduction, TNB absorbance 405 nm; also: nearly all actives have a fitted effect of over 60% in size
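Kinetic colorimetric format: TGR-catalysed, NADPH-driven DTNB reduction monitored via TNB absorbance. Enzyme dispensed at 20 nM; compound exposure 15 min at room temperature before reaction start.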
Pf growth 96h – inhibits malaria parasite growth, 96 h | Potency, µM (series often up to 28.7 µM), most hits filed as inhibitors | hit rate 6.9% among 320,000 | AID 504834 | P. falciparum luciferase reporter growth, 96 h
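96 h incubation, 37 C, 5% CO2, of luciferase-reporter P. falciparum-infected RBCs (2% hematocrit, 0.05% parasitemia final) with test compounds; endpoint luminescence.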
Large screens that a line does not name were inactive. Shown are actives, neighbours in structure and some others; about 11% of the full set was active somewhere. Unless noted, calls follow the shape of the dose curve; as a rule, active = well fitted curve in the direction sought with a large enough effect; inconclusive = small, poorly fitted or top-dose-only effect, or another doubt; inactive = no such curve, though single readings can be large; an effect the other way counts as inactive or inconclusive.

Cc1ccc(OCc2nc(C#N)c(NCc3ccco3)o2)cc1	Sm TGR block inconclusive, Pf growth 96h inconclusive (no result: Pf growth 48h)
CCN(CC)C(=O)CSc1ncnc2c(-c3ccc(OC)cc3)nsc12	none (no result: AMA1-RON2 inh)
CC(=O)Nc1ccc(NS(=O)(=O)c2ccc(CN3C(=O)c4cccnc4C3=O)cc2)cc1	none
O=S1(=O)N=C(N/N=C/C=C/c2ccccc2)c2ccccc21	Pf growth 48h inconclusive, Pf growth 96h 13µM
CCCCN1C(=O)/C(=C2/Sc3ccc(OC)cc3N2CC)SC1=S	Pf growth 96h 9.3µM
O=S(=O)(c1ccccc1F)N1CCN(C(=S)NCc2ccccc2)CC1	Pf growth 48h 3.7µM, Pf growth 96h 2.6µM (no result: NS1 function inh)
CC(=O)Nc1ccc(NC(=O)c2nc(S(=O)(=O)Cc3ccc(F)cc3)ncc2Cl)cc1	Sm TGR block 3.2µM (no result: NS1 function inh, AMA1-RON2 inh, Pf growth 48h, Pf growth 96h)
O=C1CC(Sc2ccc(Cl)cc2)C(=O)N1c1ccc2c(c1)OCCO2 (stereo not given)	Sm TGR block 4µM, Pf growth 96h inconclusive
COc1ccc(Cc2nc3ccc(C(=O)N4CCCCC4CCO)cc3o2)cc1 (stereo not given)	Pf growth 96h 7.4µM
Cc1cc(C)c(S(=O)(=O)Nc2ccc(-c3cn4ccccc4n3)cc2)c(C)c1	Pf growth 48h 15µM (no result: Pf growth 96h)
O=C(Nc1cnc2ccccc2c1)c1cccc(-n2cnnn2)c1	NS1 function inh inconclusive, Pf growth 48h 0.117µM
Cc1ccn2nc(C(=O)OCC(=O)N(CC(C)C)C3CCS(=O)(=O)C3)nc2n1 (stereo not given)	none (no result: NS1 function inh)
O=C1c2ccccc2C2=Nc3ccccc3SC(c3cccc(F)c3)C12 (stereo not given)	AMA1-RON2 inh inconclusive, Pf growth 48h 0.59µM, Pf growth 96h inconclusive
c1ccc(Nc2nc(Nc3ccccc3)nc(N3CCNCC3)n2)cc1	Pf growth 48h inconclusive, Pf growth 96h 9.28µM
O=C(Nc1ccccc1)NC1CCCCCCC1	none (no result: NS1 function inh, Pf growth 48h, Sm TGR block, Pf growth 96h)
S[C@@H]1CCCN(Cc2ccccc2)C1	none (no result: AMA1-RON2 inh, Pf growth 48h, Sm TGR block, Pf growth 96h)
Cc1cccc(C(C)n2nnc3ccccc32)c1O (stereo not given)	Pf growth 48h 15µM, Pf growth 96h 10µM (no result: NS1 function inh)
O=C(Cc1ccc(S(=O)(=O)N2CCOCC2)s1)NCC(=O)Nc1ccccc1Br	Sm TGR block 56µM (no result: NS1 function inh)
CCn1c(SC(C)C(=O)Nc2ccc(N3CCOCC3)cc2)nnc1C1CC1 (stereo not given)	Pf growth 48h inconclusive (no result: NS1 function inh)
Cn1c(=O)n(CCCOc2ccc(Br)cc2)c2ccccc21	none (no result: Pf growth 96h)
C/C(=N\Nc1nc2ccccc2[nH]1)c1ccc([N+](=O)[O-])cc1	NS1 function inh inconclusive, Pf growth 48h 0.19µM, Pf growth 96h 0.066µM
CN(CC1CCOCC1)C(=O)CC1C(=O)NCCN1CC(c1ccccc1)c1ccccc1 (stereo not given)	Pf growth 48h inconclusive, Sm TGR block inconclusive
Cc1ccc(CNC(=O)CCCCn2c(=O)[nH]c3ccsc3c2=O)cc1	Pf growth 96h 10µM (no result: NS1 function inh)
CCc1ccc(C2CC(c3ccccc3)Nc3nc(N)nn32)cc1 (stereo not given)	Pf growth 96h 1.9µM
O=C(c1ccc(OC2CCN(Cc3ccccc3C(F)(F)F)CC2)cc1)N1CCCCC1	Pf growth 48h inconclusive, Pf growth 96h 3.3µM
COc1cccc(C2/C(=C(\O)c3ccc(OC)c(OC)c3)C(=O)C(=O)N2c2cc(C)on2)c1 (stereo not given)	Pf growth 96h 5.2µM
O=C(NCC1CCCO1)C(c1ccc(F)cc1)N(Cc1ccc2c(c1)OCO2)C(=O)c1ccc(CN2CCOCC2)o1 (stereo not given)	none (no result: Sm TGR block)
CCC(=O)C1CCCN(C(=O)CCc2nnc(C3(c4ccc(Cl)cc4)CCC3)o2)C1 (stereo not given)	none
N#Cc1ccc(NC(=O)Cn2cnc([N+](=O)[O-])c2)cc1	Pf growth 96h 11.7µM
CCCCOCCCNC(=O)C[C@@H]1C[C@@]2(C(=O)OCC)CCCC=C2N(Cc2ccc(Cl)cc2Cl)C1=O	none (no result: NS1 function inh, Pf growth 48h, Sm TGR block, Pf growth 96h)
COc1ccc(N2C(=O)CC(Sc3nnc(-c4ccccc4F)n3C)C2=O)cc1 (stereo not given)	Sm TGR block 2.82µM (no result: NS1 function inh)
Cc1cccc(C)c1OCc1n[nH]c(=S)o1	AMA1-RON2 inh inconclusive, Sm TGR block 32µM
Cc1cc(O)c(C(c2cccc(Cl)c2)N2CCN(c3ccccc3)CC2)c(=O)n1Cc1ccco1 (stereo not given)	Sm TGR block 3.98µM (no result: NS1 function inh, AMA1-RON2 inh, Pf growth 48h, Pf growth 96h)
COCCN1CC(=O)N2C(c3cccc(OC)c3)c3[nH]c4ccccc4c3C[C@H]2C1=O (stereo not given in full)	Pf growth 48h 12µM, Pf growth 96h inconclusive
COc1ccc(C2C(=O)N(C3CCCCCC3)CC(=O)N2CCc2ccccc2)cc1 (stereo not given)	none (no result: NS1 function inh, AMA1-RON2 inh, Pf growth 48h, Pf growth 96h)
COc1ccc2c(c1)c1c(c(=O)n(-c3cccc(Cl)c3)c(=O)n1CC(=O)NCC1CCCO1)n2C (stereo not given)	none (no result: NS1 function inh, AMA1-RON2 inh, Pf growth 48h, Pf growth 96h)
COC(=O)C(Cc1ccccc1)NC(=O)CNS(=O)(=O)c1ccc(Br)cc1 (stereo not given)	none (no result: NS1 function inh)
CCOC(=O)N1CCN(S(=O)(=O)N2CCCC(C(=O)NCc3ccc(F)cc3)C2)CC1 (stereo not given)	NS1 function inh inconclusive, Pf growth 96h inconclusive
Cc1ccccc1NC(=S)N(Cc1cccnc1)Cc1ccco1	Pf growth 48h inconclusive, Pf growth 96h 1.85µM
O=C(Cc1ccc(S(=O)(=O)N2CCOCC2)s1)Nc1ccccc1N1CCOCC1	Sm TGR block inconclusive, Pf growth 96h inconclusive (no result: NS1 function inh)
COc1cc(NCc2ccc3nc(N)nc(N)c3c2C)cc(OC)c1OC	Pf growth 48h 0.006µM, Pf growth 96h 0.0048µM (no result: NS1 function inh, AMA1-RON2 inh, Sm TGR block)
O=C(O)c1ccc(N/N=C/C=C/c2ccccc2[N+](=O)[O-])cc1	AMA1-RON2 inh inconclusive (no result: NS1 function inh)
CC1CCN(C(=O)Cn2nnc(-c3cccs3)n2)CC1	Pf growth 96h inconclusive
CCc1cc2c(NCCC(=O)O)ncnc2s1	Pf growth 96h 12µM
COC(=O)CCCC(=O)N1CCCC(CCC(=O)NCc2ccc(F)c(F)c2)C1 (stereo not given)	Pf growth 48h 8.28µM
O=C(OCc1nnc(-c2ccc([N+](=O)[O-])cc2)o1)C1CCN(C(=O)c2ccc(F)cc2)CC1	Pf growth 96h inconclusive (no result: NS1 function inh)
Cc1sc2ncnc(N3CCC(C(=O)Nc4ccc(Br)cc4Br)CC3)c2c1C	Pf growth 48h inconclusive, Pf growth 96h inconclusive (no result: NS1 function inh)
COc1ccccc1-c1nnc(SCc2nc3ccccc3[nH]2)n1C	none (no result: Pf growth 96h)
O=C(COc1ccccc1)NCC(=O)N/N=C/c1ccc(Br)cc1	none
CCN(CC)CCNC(=O)c1ccc(NC(C)=O)cc1	none
COc1ccc(-c2csc(NC(=O)c3ccco3)n2)cc1	none
Cc1cccc(OCC(=O)NNc2c3ccccc3nc3ccccc23)c1	Pf growth 48h inconclusive, Pf growth 96h 3.7µM
Cc1nc2scc(C)n2c(=O)c1S(=O)(=O)N1CCN(c2ccccn2)CC1	none
COC(=O)COc1ccc(C(=O)Cn2c(NCCCO)nc3ccccc32)cc1	none (no result: NS1 function inh, Pf growth 48h, Sm TGR block, Pf growth 96h)
CCn1c(CNC(=O)c2ccc(OC)cc2)nnc1SCC(=O)Nc1cccc(C)c1	none (no result: NS1 function inh, AMA1-RON2 inh, Pf growth 48h, Pf growth 96h)
C/C(=N\Nc1ccc(S(=O)(=O)Nc2ccccc2)cc1[N+](=O)[O-])c1ccncc1	Pf growth 48h 10µM, Pf growth 96h inconclusive (no result: AMA1-RON2 inh, Sm TGR block)
Cc1ccc(C(=O)/C=C/c2ccc(-c3ccc(C)cc3)o2)cc1	Sm TGR block inconclusive, Pf growth 96h inconclusive
CCCn1ncc(CN2CCC(C(=O)Nc3cccc(-c4cccc(F)c4)c3)CC2)c1C	Pf growth 48h 7.4µM, Pf growth 96h inconclusive
